Where “and” joins values, the source holds several entries; their conditions need not be identical. Equal entries are not always repeated. About 50,000 (12%) of roughly 420,000 compounds were called active. Entries that show only a call come without a potency. Roughly 26% stayed inconclusive and do not appear here. Calls come from the whole dose curve; as a rule, active = well fitted inhibition curve with a large enough effect; inconclusive = small, poorly fitted or top-dose-only effect; inactive = flat fitted curve, though single readings scatter. Many of the other results were omitted from the sample, so actives are more common in it than they were. Some structures have more than one record in an assay (separate samples or runs), and their calls can disagree.
Potency is the fitted concentration of half-maximal effect.

A short description of the assay: qHTS for Inhibitors of human tyrosyl-DNA phosphodiesterase 1 (TDP1): qHTS in cells in presence of CPT. Note: nearly all actives have a fitted effect of over 55% in size. Conditions: chicken DT40 Tdp1-/-;hTDP1 cells + 20 nM CPT, ATP luminescence, 48 h; series mostly up to 46.2 µM. In outline: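 Chicken DT40 Tdp1-/- cells complemented with human TDP1, 400 cells/well, exposed to compounds plus 20 nM camptothecin for at least 48 h at 37 C; viability read as ATP content by CellTiter-Glo luminescence.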
In the case of `O=C(OCCOCn1cc(Br)c(=O)[nH]c1=O)c1ccccc1`, the Potency result was “inactive”.
Same read-out and setting: the value for `CCOc1ccccc1NC(=O)Cn1c(=O)n(Cc2ccccc2)c(=O)c2c(C)c(C(=O)N(C)C)sc21` was “inactive”.
Still for that read-out and setting: the value for `Cc1ccn(CC(=O)NC2CCCN(Cc3ccccc3F)C2)n1` (centres undefined) was “inactive”.
Still for that read-out and setting: the value for `CCOC(=O)c1cc2c(=O)n3ccccc3nc2n(CC(C)C)c1=NC(=O)c1c(-c2c(F)cccc2Cl)noc1C` was 16.4 µM (active) and 8.2 µM (active); that for `CCN1CCN(C(C(=O)NC2CCCC2)c2cc3c(cc2[N+](=O)[O-])OCO3)CC1` (centres undefined) was “inactive”; that for `O=C(COC(=O)c1ccccc1)Nc1cccc(S(=O)(=O)N2CCOCC2)c1` was “inactive”.
As for `C=CCOc1ccc(/C=C/C(=O)OCC(=O)NCC2CCCO2)cc1` (centres undefined), the Potency result is “inactive”.
The same measure, in the same setting: the value for `CCCCc1nn2c(=O)cc(COC(=O)c3ccccc3NC(=O)C(C)(C)C)nc2s1` was “inactive”; that for `Cc1nnc(CN(C)Cc2cn[nH]c2-c2ccc(-c3ccccc3)cc2)o1` was “inactive”.
Same read-out and setting: the value for `COC(=O)Cc1csc(/N=C/c2c(O)n(-c3cccc(C(F)(F)F)c3)c(=O)c3ccccc23)n1` was 6.51 µM (active).
Same read-out and setting: the same measure for `Cc1nnc(SCC(=O)N2CCc3ccccc32)n1-c1ccccc1`: “inactive”.
For `COc1ccc(/C=C2\SC(=S)N(CCC(=O)N3CCOCC3)C2=O)cc1OC`, the Potency result is “inactive”.
The same measure, in the same setting: the same measure for `O=C(CN1CCC(O)(c2cccc(C(F)(F)F)c2)CC1)NCCc1ccccc1`: “inactive”; for `COCCN(CCOC)S(=O)(=O)NC[C@H]1O[C@@H](n2cnc3c(N)ncnc32)[C@H](O)[C@@H]1O`: “inactive”; for `Brc1ccc(Nc2c3c(nc4ncnn24)CCC3)cc1`: 25.9 µM (active).
Turning to `O=C1OC(Oc2ccc(Br)cc2)(c2ccccc2)c2ccccc21` (centres undefined), the Potency entry is “inactive”.
As for `CSc1ccc(CN2CCC2(C)C(=O)NCc2ccccc2Br)cc1` (centres undefined), the Potency was 18.4 µM (active).
The same measure, in the same setting: the value for `O=C(Nc1ccon1)c1nc[nH]c1C(=O)NCc1ccccc1` was “inactive”; that for `O=C(CCc1ccc(S(=O)(=O)N2CCOCC2)cc1)OCC(=O)c1ccc(Br)cc1` was “inactive”; that for `O=C(c1cccc(Cn2cccn2)c1)N1CCOc2c(cc(-c3csc4ccccc34)cc2OC2CCOC2)C1` (centres undefined) was 18.4 µM (active).
As for `Cc1ccc(CNC(=O)C2CCCN2S(=O)(=O)c2ccc3c(c2)C(C)(C)C(=O)N3C)cc1` (centres undefined), the Potency entry is “inactive”.
The same measure, in the same setting: the value for `CCCn1c(N)c(C(=O)CSc2nnc(-c3cccnc3)n2-c2ccc(C)cc2C)c(=O)[nH]c1=O` was “inactive”; that for `CCN(CC)c1ccc(NC(=O)c2ccc(Cl)nc2)cc1` was 2.91 µM (active); that for `O=C(c1cn(CC2CCCN(Cc3cc4ccccc4s3)C2)nn1)N1CCCC1` (centres undefined) was “inactive”.
On the same count and under the same terms, the value for `O=C1CC(Sc2ncn[nH]2)C(=O)N1c1ccccc1` (centres undefined) was 8.2 µM (active); that for `COc1ccccc1C(=O)NC(=O)COC(=O)c1ccco1` was “inactive”.
On the same count and under the same terms, the value for `C=CCNC(=O)c1cc(-c2ccccc2O)on1` was “inactive”; that for `CC1CCCN(S(=O)(=O)c2ccc3[nH]c(=O)cc(C(=O)NCCc4ccc(Cl)cc4)c3c2)C1` (centres undefined) was “inactive”; that for `NS(=O)(=O)c1cccnc1Nc1cccc(Cl)c1` was “inactive”.
For `O=C(Cc1ccc(NC(=O)C2CCCN(C(=O)CCc3ccccc3)C2)cc1)Nc1ccc(C(=O)N2CCOCC2)cc1` (centres undefined), the Potency is 23.1 µM (active).
For `CCCC(=O)NC(=S)Nc1ccc(CN2CCOCC2)cc1`, the Potency result is “inactive”.
Same read-out and setting: the same measure for `CC(=O)N(OCc1ccc(OC(C)C)c(Cl)c1)C(C)=O`: “inactive”; for `CCc1nc2c(=O)[nH]cnc2o1`: “inactive”; for `O=C(NCc1ccncc1)C(=O)NCc1ccco1`: “inactive”.
Still for that read-out and setting: the value for `CC1(C(=O)NS(=O)(=O)Cc2cccc(Cl)c2)CCN1C(=O)Cc1ccccc1` (centres undefined) was “inactive”; that for `CC(=O)c1c(C)c[nH]c1C` was 23.1 µM (active).
Same read-out and setting: the value for `Cc1ccc(NC(=O)c2ccco2)cc1` was “inactive”.
For the compound `O=C(NCc1ccncc1)c1cccc(NS(=O)(=O)c2ccc(F)c(F)c2)c1`, the Potency result was “inactive”.
As for `Cc1cc(NC(=O)CCC(=O)N(CC(=O)NC2CCCC2)c2ccc(F)cc2)no1`, the Potency entry was “inactive”.
In the case of `Cc1cc(C(=O)NCC2Cc3cccc(-c4cncnc4)c3O2)c(C)o1` (centres undefined), the activity change, negative = growth inhibition was 6.48% [at 9.04 µM] (inactive).
As for `COc1ccc2c(c1)C(=C(C#N)C#N)C(=O)N2CCc1ccccc1`, the Potency was 3.66 µM (active).
Still for that read-out and setting: the same measure for `Cc1cc2nc(-c3ccc(NC(=O)c4cc5ccccc5o4)cc3)oc2cc1C`: “inactive”.
The same measure, in the same setting: the value for `COCCOC(=O)C1=C(C)NC(=O)NC1c1ccc(Cl)cc1` (centres undefined) was “inactive”.
With `CCCCOc1ccc(N(CC(=O)NC(C)C)C(=O)CCC(=O)Nc2ccccn2)cc1`, the Potency result was “inactive”.
On the same count and under the same terms, the same measure for `COc1ccccc1-c1nnc(-c2ccc(F)cc2)o1`: “inactive”.
The same measure, in the same setting: the value for `COc1ccc(-c2cc3ccc(OCc4nn[nH]n4)cc3oc2=O)cc1` was “inactive”; that for `CCCCCN(C(=O)CCC(=O)OCCOc1ccc(OC)cc1)c1c(N)n(CCCC)c(=O)[nH]c1=O` was “inactive”; that for `CCN1C(=O)N[C@@H](c2ccccc2)C(C(=O)OC)=C1C` was “inactive”.
Same read-out and setting: the value for `O=C(CC12CC3CC(CC(C3)C1)C2)Nc1ccc2c(c1)COC2=O` was 13 µM (active).
Regarding `CCOC(=O)N1CCN(S(=O)(=O)c2ccc(OC)cc2)CC1`, the Potency result is “inactive”.
Still for that read-out and setting: the same measure for `CC(c1ccco1)N(C(=O)c1ccc(S(=O)(=O)N2CCCCC2)cc1)c1ccccn1` (centres undefined): “inactive”; for `COc1ccccc1CNc1ncncc1-c1cccc(NS(C)(=O)=O)c1`: “inactive”; for `COCCCNC(=S)N(Cc1ccccc1)Cc1ccc(F)cc1`: “inactive”.
Same read-out and setting: the value for `COc1ccc(N2CCN(C(=O)CSCc3nc(-c4ccccc4Cl)oc3C)CC2)cc1` was 14.6 µM (active).
The same measure, in the same setting: the value for `COc1cc(OC)cc(C(=O)NC(C(=O)N2CCC2)C(C)C)c1` (centres undefined) was “inactive”; that for `Cc1cccc(OC(C)C(=O)N2CCc3ccccc3C2)c1` (centres undefined) was “inactive”; that for `CNC(=O)/C(C#N)=C/c1c(F)cccc1Cl` was 11.6 µM (active).
As to `CS(=O)(=O)N(CC(=O)N1CCc2ccccc2C1)c1ccc(Br)cc1`, the Potency result was “inactive”.
Still for that read-out and setting: the same measure for `COC(=O)/C(=C1\Oc2ccc(C(C)(C)C)cc2S1)C(F)(F)F`: “inactive”.
The same measure, in the same setting: the value for `Nc1ncnc2c1ncn2[C@@H]1O[C@H](CNC(=O)[C@H](N)Cc2cccnc2)[C@@H](O)[C@H]1O` was “inactive”; that for `CC(C)Oc1ccc(Oc2ccc(C(F)(F)F)cn2)cc1` was “inactive”; that for `COc1cc2c(cc1OC)C(c1ccccc1Br)NC(=O)C2` (centres undefined) was “inactive”.
The same measure, in the same setting: the value for `CN(C)c1ccc(/C=N\S(=O)(=O)c2ccccc2)cc1` was “inactive”; that for `CC(NC(=O)c1ccccc1)C(=O)Nc1ccccc1` (centres undefined) was “inactive”.
As for `O=C(N[C@@H](Cc1ccccc1)C(=O)OCc1ccccc1)c1nc[nH]c1C(=O)NC1CCNCC1`, the Potency entry was “inactive”.
With `CCCC(=O)Nc1cccc(NC(=S)NC(=O)C(C)Oc2ccc(Cl)cc2Cl)c1` (centres undefined), the Potency result was “inactive”.
Still for that read-out and setting: the value for `CCOC(=O)C1CCN(C(c2cc3cc(C)cc(C)c3[nH]c2=O)c2nnnn2C2CCCCC2)CC1` (centres undefined) was “inactive”.
As to `CC1(C)CC(=O)CC2(C1)NCC(c1ccccc1Cl)c1c2[nH]c2ccccc12` (centres undefined), the Potency is 18.4 µM (active).
The same measure, in the same setting: the same measure for `CNC(=O)NC(=O)CSc1nnc(-c2ccc(F)cc2)n1CC1CCCO1` (centres undefined): “inactive”; for `CN(C(=O)COC(=O)CNC(=O)C12CC3CC(CC(C3)C1)C2)c1ccccc1`: “inactive”.
Consider `CCOc1cc(/C=C(/C#N)c2ccc(Cl)cc2)cc(Cl)c1OCC(=O)O`, for which the Potency result is “inactive”.
On the same count and under the same terms, the value for `C/C(=N/OC(=O)c1ccc(Br)cc1)c1ccc(C)cc1` was “inactive”; that for `Cc1c(C)n(Cc2ccc(Cl)cc2)c2ccc(C(=O)NCCCN3CCOCC3)cc12` was 23.1 µM (active).
Still for that read-out and setting: the same measure for `O=C(NCc1cccc(Cl)c1)C1CCN(c2nnc(N3CCCC3=O)s2)CC1`: “inactive”; for `COc1ccc(-c2c(C)c3ccc(O)c(CN4CCN(C)CC4)c3oc2=O)cc1OC`: “inactive”; for `O=C1c2ccccc2C(=O)C1C(=O)C1CC1`: “inactive”.
On the same count and under the same terms, the value for `CCc1ccc(-n2nc(C)c3c(C)cc(=O)n(CC(=O)Nc4ccc(F)cc4C)c32)cc1` was “inactive”; that for `COc1cc(/C=N/n2c(C)n[nH]c2=S)ccc1OCc1ccccc1` was “inactive”.
As for `CCOC(=O)C1CCCN(CC(=O)Nc2cc(C)c3c(=O)oc4ccccc4c3n2)C1` (centres undefined), the Potency result is “inactive”.
The same measure, in the same setting: the same measure for `CC(C)OCCCn1c(SCC(=O)c2ccccc2)nc2c(sc3ccccc32)c1=O`: “inactive”; for `COc1ccc(NC(=O)NCc2ccc3c(c2)OCO3)c(OC)c1`: “inactive”.
The same measure, in the same setting: the value for `O=C(Cn1c(-c2cscn2)nc2ccccc21)Nc1ccc(Cl)cc1` was 5.8 µM (active).
Turning to `CSc1nnc(NC(=O)c2nc(S(=O)(=O)Cc3ccc(C)cc3)ncc2Cl)s1`, the Potency is 6.51 µM (active).
For the compound `CCOc1ccc(NS(=O)(=O)c2ccc(C(=O)NCC(c3ccccc3OC)N3CCCC3)cc2)cc1` (centres undefined), the Potency was 29.1 µM (active).
With `O=C(COC(=O)CCCSc1nc2ccccc2[nH]1)Nc1ccc(Oc2ccccc2)cc1`, the Potency entry is “inactive”.
For `COc1ccccc1N(CC(=O)N/N=C(\C)c1ccccc1O)S(=O)(=O)c1ccc(C)cc1`, the Potency result is “inactive”.
Still for that read-out and setting: the value for `O=C(CCc1nnc2ccc(NCCCN3CCCC3=O)nn12)NCc1ccccc1Cl` was “inactive”; that for `CN(C(=O)CN(CCO)CC(=O)N(C)C(C)(C)Cc1ccccc1)C(C)(C)Cc1ccccc1` was “inactive and 3.66 µM (active)”.
The same measure, in the same setting: the same measure for `CCc1cccc(NC(=O)COC(=O)c2cc(=O)c3ccccc3o2)c1`: “inactive”; for `Cc1ccc(C(=O)Nc2nc(-c3ccccc3)ns2)cc1`: “inactive”; for `O=c1c2cc([N+](=O)[O-])ccc2nc2n1CCC2`: “inactive”.
With `O=c1c(F)cn(C2CCCO2)c(=O)n1Cc1ccccc1Cl` (centres undefined), the Potency entry was “inactive”.
In the case of `CC1CN(C(=O)N2CCC(C(=O)NCc3cccs3)CC2)c2ccccc2O1` (centres undefined), the Potency result was “inactive”.
Still for that read-out and setting: the same measure for `CCOC(=O)C1CCCN(C(=O)c2ccc(CS(=O)(=O)c3ccc(Br)cc3)o2)C1` (centres undefined): “inactive”; for `COc1ccc(CNC(=O)[C@@H]2CC=C[C@@H]3CCN(C4CC4)C(=O)[C@@H]32)cc1`: “inactive”.
Regarding `CCc1ccc(-c2nc(SCC(=O)NC3CCCC3)n[nH]2)cc1`, the Potency was 25.9 µM (active).
Same read-out and setting: the same measure for `CC1CC(C)CN(CCOc2cccc3ccccc23)C1` (centres undefined): “inactive”; for `Cc1nnc(C(=O)NC(C)(C)c2nc(C(=O)NCc3ccc(F)cc3)c(O)c(=O)n2C)o1`: “inactive”.
Consider `CN1CCN(c2ccc(S(=O)(=O)N3CCCCC3)cc2NC(=O)Cc2ccccc2F)CC1`, for which the Potency entry was “inactive”.
For the compound `CCN(C(=O)COC(=O)CCOc1cccc(C)c1)c1c(N)n(Cc2ccccc2)c(=O)[nH]c1=O`, the Potency is 16.4 µM (active).
For the compound `COc1cccc(C(=O)NCC(=O)OCc2cc(=O)n3ccsc3n2)c1`, the Potency entry was “inactive”.
Still for that read-out and setting: the value for `CCOc1ccc(Br)cc1S(=O)(=O)Nc1ccc(S(=O)(=O)Nc2cc(C)on2)cc1` was “inactive”.
On the same count and under the same terms, the same measure for `COc1ccc(/C=C(\C#N)C(=O)ONC2=NCCCCC2)cc1`: 16.4 µM (active); for `Cc1ccc(CN2CCN(c3ncccn3)CC2)c(C)c1`: “inactive”.

The record behind these values is PubChem BioAssay AID686979 (National Center for Advancing Translational Sciences (NCATS), 2013).
